PubChem BioAssay (EPA / NIEHS)
Inconclusive results are not listed. Calls of active or inactive are those of the source. Rule for the calls, unless noted: active = hit-call score of the fitted dose curve at least 0.9, where 1 is the maximum; inactive = score below 0.9.

Experiments:
[1] = target: human Retinoid X Receptor beta (RXRb), RXRB (gene 6257) (UniProt P28702); experiment: ATG_RXRb_TRANS: Attagene TRANS-FACTORIAL HepG2 Assay for human Retinoid X Receptor beta (RXRb) (AID 2283013; active = hit-call score of the fitted dose curve at least 0.9, where 1 is the maximum)
Outline: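 Read-out: reporter mRNA induction via RT-PCR plus capillary electrophoresis fluorescence, analysed as signal increase relative to DMSO. Cells were human HepG2, transiently transfected with GAL4-UAS reporter constructs and chimeric receptor-Gal4 fusions, dosed for 24 h.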

[2] = read-out: E-selectin (Homo sapiens) (UniProt P16581); experiment: BSK_3C_Eselectin: BioMAP Diversity Plus: 3C Assay for Eselectin Biomarker Activity (AID 2283015); conditions: primary human endothelial cells (HUVEC); actives raise or lower the signal;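 note: cell surface E-selectin protein quantified by ELISA 24 h after dosing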
Outline: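 Primary human umbilical vein endothelial cells (3C system) were dosed with chemical and cell-surface E-selectin measured by ELISA 24 h later. Bidirectional curve fitting used DMSO as negative control and baseline.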

[3] = read-out: Interleukin-1 alpha (IL1a), IL1A (gene 3552); experiment: BSK_BE3C_IL1a: BioMAP Diversity Plus: BE3C Assay for Interleukin-1 alpha (IL1a) Biomarker Activity (AID 2283016); conditions: primary human bronchial epithelial cells; actives raise or lower the signal
Outline: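 ELISA read-out of IL-1a from human lung bronchial epithelial primary cells, 24 h post-dose. Gain or loss of signal fitted relative to DMSO negative control.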

[4] = read-out: Monocyte Chemoattractant Protein-1 (MCP1), CCL2 (gene 6347); experiment: BSK_3C_MCP1: BioMAP Diversity Plus: 3C Assay for Monocyte Chemoattractant Protein-1 (MCP1) Biomarker Activity (AID 2283017); conditions: primary human endothelial cells (HUVEC); actives raise or lower the signal
Outline: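 Primary human umbilical vein endothelial cells (3C system) were exposed to test chemical for 24 h, after which MCP-1 was quantified by ELISA. Activity was fitted bidirectionally against DMSO as negative control and baseline.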

[5] = read-out: Monocyte Chemoattractant Protein-1 (MCP1), CCL2 (gene 6347); experiment: BSK_4H_MCP1: BioMAP Diversity Plus: 4H Assay for Monocyte Chemoattractant Protein-1 (MCP1) Biomarker Activity (AID 2283018); conditions: primary human endothelial cells (HUVEC); actives raise or lower the signal
Outline: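 HUVEC primary cells, 24 h post-dose, MCP-1 by ELISA. Gain or loss of signal fitted bidirectionally vs DMSO baseline. Cytotoxicity: SRB stain (0.1% after 10% TCA fixation), read 560 nm, parallel cultures.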

[6] = read-out: Human Leukocyte Antigen - DR isotype (HLADR), HLA-DRA (gene 3122); experiment: BSK_3C_HLADR: BioMAP Diversity Plus: 3C Assay for Human Leukocyte Antigen - DR isotype (HLADR) Biomarker Activity (AID 2283019); conditions: primary human endothelial cells (HUVEC); actives raise or lower the signal
Outline: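 Primary human umbilical vein endothelial cells (3C system) were dosed with compound and cell-surface HLA-DR was quantified by ELISA at 24 h. Activity was fitted bidirectionally against DMSO as negative control and baseline.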

[7] = read-out: Interleukin-8 (IL8), CXCL8 (gene 3576); experiment: BSK_3C_IL8: BioMAP Diversity Plus: 3C Assay for Interleukin-8 (IL8) Biomarker Activity (AID 2283020); conditions: primary human endothelial cells (HUVEC); actives raise or lower the signal
Outline: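 HUVEC, 3C stimulation; 24 h compound exposure; IL-8 read by ELISA; gain or loss of signal fitted relative to DMSO control.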

[8] = read-out: Monokine induced gamma interferon (MIG), CXCL9 (gene 4283); experiment: BSK_3C_MIG: BioMAP Diversity Plus: 3C Assay for Monokine induced gamma interferon (MIG) Biomarker Activity (AID 2283021); conditions: primary human endothelial cells (HUVEC); actives raise or lower the signal
Outline: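 HUVEC, 3C system; 24 h chemical exposure; MIG by ELISA; bidirectional fit vs DMSO baseline.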

[9] = BSK_3C_SRB: Viability Assessment in the BioMAP Diversity Plus: 3C Assay (AID 2283023); conditions: primary human endothelial cells (HUVEC);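 note: fitted both ways against DMSO so a hit may be signal rise or drop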
Outline: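 Primary human umbilical vein endothelial cells in the 3C system were read 24 h after compound dosing. Total protein was stained with 0.1% sulforhodamine B after 10% TCA fixation and read at 560 nm, with bidirectional fitting against DMSO as baseline.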

[10] = read-out: Matrix Metallopeptidase 1 (MMP1), MMP1 (gene 4312); experiment: BSK_BE3C_MMP1: BioMAP Diversity Plus: BE3C Assay for Matrix Metallopeptidase 1 (MMP1) Biomarker Activity (AID 2283024); conditions: primary human bronchial epithelial cells; actives raise or lower the signal
Outline: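 ELISA read-out of MMP1 in human lung bronchial epithelial primary cultures, 24 h post-dose; bidirectional curve fit vs DMSO baseline, gain or loss of signal scored.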

[11] = BSK_3C_Vis: BioMAP Diversity Plus: 3C Assay for Morphology Visualization (AID 2283025); conditions: primary human endothelial cells (HUVEC);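 note: fitted both ways so gain or loss versus DMSO counts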;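 for AC50: light microscopy image of cell morphology used as background control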
Outline: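 HUVEC, 3C system; light microscopy of morphology at 24 h post-dose. Bidirectional fit vs DMSO baseline. Secondary readout, background-control function.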

[12] = read-out: Pselectin, SELP (gene 6403); experiment: BSK_4H_Pselectin: BioMAP Diversity Plus: 4H Assay for Pselectin Biomarker Activity (AID 2283026); conditions: primary human endothelial cells (HUVEC); actives raise or lower the signal
Outline: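 HUVEC, 24 h chemical exposure; P-selectin read by ELISA. Bidirectional curve fit vs DMSO baseline; gain or loss of signal scored.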

[13] = BSK_BE3C_SRB: Viability Assessment in the BioMAP Diversity Plus: BE3C Assay (AID 2283028); conditions: primary human bronchial epithelial cells
Outline: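 Human primary bronchial epithelial cells were exposed to test chemicals for 24 h. Total protein in parallel cultures was then measured by staining with 0.1% sulforhodamine B after 10% TCA fixation, with absorbance read at 560 nm. Activity was fitted bidirectionally against DMSO.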

[14] = read-out: Thrombomodulin, THBD (gene 7056); experiment: BSK_3C_Thrombomodulin: BioMAP Diversity Plus: 3C Assay for Thrombomodulin Biomarker Activity (AID 2283029); conditions: primary human endothelial cells (HUVEC); actives raise or lower the signal
Outline: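 HUVEC, 3C conditions; compound 24 h; thrombomodulin by ELISA; bidirectional curve fit vs DMSO baseline; parallel SRB total-protein staining for cytotoxicity.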

[15] = read-out: Urokinase-type plasminogen activator receptor (uPAR), PLAUR (gene 5329); experiment: BSK_4H_uPAR: BioMAP Diversity Plus: 4H Assay for Urokinase-type plasminogen activator receptor (uPAR) Biomarker Activity (AID 2283030); conditions: primary human endothelial cells (HUVEC); actives raise or lower the signal
Outline: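 Primary human umbilical vein endothelial cells were exposed to chemical for 24 h before cell-surface uPAR was quantified by ELISA. Activity was fitted bidirectionally against the DMSO negative control baseline.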

[16] = read-out: Vascular endothelial growth factor receptor 2 (Homo sapiens) (UniProt P35968); experiment: BSK_4H_VEGFRII: BioMAP Diversity Plus: 4H Assay for Vascular endothelial growth factor receptor 2 (VEGFR2) Biomarker Activity (AID 2283031); conditions: primary human endothelial cells (HUVEC); actives raise or lower the signal;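 for AC50: cell-surface VEGFR2 protein level quantified by ELISA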
Outline: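 Primary human umbilical vein endothelial cells in the BioMAP 4H system were dosed with test chemical, and 24 h later VEGFRII was measured by ELISA. Activity was fitted bidirectionally against DMSO as negative control and baseline.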

[17] = BSK_4H_SRB: Viability Assessment in the BioMAP Diversity Plus: 4H Assay (AID 2283027); conditions: primary human endothelial cells (HUVEC);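 note: cells exposed to compound for 24 h before staining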;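 for AC50: curves fitted both ways versus DMSO so AC50 may be loss or gain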
Outline: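 Cytotoxicity readout: sulforhodamine B (0.1%) staining of total protein after 10% TCA fixation, measured at 560 nm in human umbilical vein endothelium at 24 h. DMSO set the baseline; fitting was bidirectional.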

[18] = target: human Vitamin D Receptor (VDR), VDR (gene 7421) (UniProt P11473); experiment: ATG_VDR_TRANS: Attagene TRANS-FACTORIAL HepG2 Assay for human Vitamin D Receptor (VDR) (AID 2283022; active = hit-call score of the fitted dose curve at least 0.9, where 1 is the maximum)
Outline: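 HepG2 cells were transiently transfected with multiple GAL4-UAS reporter units, so signal reflects exogenous chimeric receptor-Gal4 activity. After 24 h compound exposure, reporter mRNA was measured by RT-PCR, fluorescent labelling and capillary electrophoresis, fitted for gain of signal versus DMSO.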

[19] = target: human Thyroid Receptor alpha (THRa1), THRA (gene 7067) (UniProt P10827); experiment: ATG_THRa1_TRANS: Attagene TRANS-FACTORIAL HepG2 Assay for human Thyroid Receptor alpha (THRa1) (AID 2283014; active = hit-call score of the fitted dose curve at least 0.9, where 1 is the maximum)
Outline: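 HepG2 cells transiently transfected with multiplexed GAL4-UAS reporter units for exogenous chimeric THRa1-Gal4; reporter mRNA measured 24 h after dosing by RT-PCR, 6-FAM labelling, HpaI digestion and capillary electrophoresis. Gain-of-signal fitted versus DMSO baseline.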

Measured: AC50

Sequence of human Retinoid X Receptor beta (RXRb), RXRB (gene 6257) (P28702 whole entry, looked up, the tested form may be a part): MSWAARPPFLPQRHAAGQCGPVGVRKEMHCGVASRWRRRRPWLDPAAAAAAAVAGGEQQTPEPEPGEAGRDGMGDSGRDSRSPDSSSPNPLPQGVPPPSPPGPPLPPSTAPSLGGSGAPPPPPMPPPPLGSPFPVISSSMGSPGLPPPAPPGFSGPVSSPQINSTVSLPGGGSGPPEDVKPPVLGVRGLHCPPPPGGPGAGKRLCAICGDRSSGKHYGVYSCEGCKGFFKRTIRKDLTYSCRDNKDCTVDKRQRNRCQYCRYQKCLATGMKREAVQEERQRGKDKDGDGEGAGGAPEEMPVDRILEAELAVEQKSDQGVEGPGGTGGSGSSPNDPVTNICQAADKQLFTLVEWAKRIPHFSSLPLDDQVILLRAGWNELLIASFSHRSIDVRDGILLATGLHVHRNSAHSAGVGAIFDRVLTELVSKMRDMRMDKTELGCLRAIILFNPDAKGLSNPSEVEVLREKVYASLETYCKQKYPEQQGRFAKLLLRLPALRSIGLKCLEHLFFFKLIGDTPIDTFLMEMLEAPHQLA
Sequence of human Thyroid Receptor alpha (THRa1), THRA (gene 7067) (P10827 whole entry, looked up, the tested form may be a part): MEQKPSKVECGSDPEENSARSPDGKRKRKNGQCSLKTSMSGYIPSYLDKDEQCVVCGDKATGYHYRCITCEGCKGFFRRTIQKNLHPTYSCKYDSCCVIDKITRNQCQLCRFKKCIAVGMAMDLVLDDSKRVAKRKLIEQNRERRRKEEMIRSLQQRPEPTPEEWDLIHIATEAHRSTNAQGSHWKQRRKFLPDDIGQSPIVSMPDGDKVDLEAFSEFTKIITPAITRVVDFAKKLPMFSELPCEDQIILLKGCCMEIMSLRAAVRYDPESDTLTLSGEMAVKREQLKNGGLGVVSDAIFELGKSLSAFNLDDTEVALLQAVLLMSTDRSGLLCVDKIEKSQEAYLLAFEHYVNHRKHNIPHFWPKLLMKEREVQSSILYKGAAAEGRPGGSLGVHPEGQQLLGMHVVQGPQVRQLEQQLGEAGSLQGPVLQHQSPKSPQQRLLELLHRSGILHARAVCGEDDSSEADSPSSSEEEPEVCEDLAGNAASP
Sequence of human Vitamin D Receptor (VDR), VDR (gene 7421) (P11473 whole entry, looked up, the tested form may be a part): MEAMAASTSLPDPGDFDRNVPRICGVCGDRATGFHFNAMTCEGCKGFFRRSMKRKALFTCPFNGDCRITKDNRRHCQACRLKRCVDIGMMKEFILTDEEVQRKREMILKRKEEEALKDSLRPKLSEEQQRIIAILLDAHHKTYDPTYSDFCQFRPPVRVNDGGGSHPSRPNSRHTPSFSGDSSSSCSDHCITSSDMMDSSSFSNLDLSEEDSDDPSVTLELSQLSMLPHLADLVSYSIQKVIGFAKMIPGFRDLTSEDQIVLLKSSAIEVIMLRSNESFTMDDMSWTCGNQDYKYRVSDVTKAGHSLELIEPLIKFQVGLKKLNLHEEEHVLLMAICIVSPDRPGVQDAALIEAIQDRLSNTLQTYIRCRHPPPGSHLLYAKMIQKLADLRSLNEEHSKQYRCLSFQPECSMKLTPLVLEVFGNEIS
Sequence of E-selectin (Homo sapiens) (P16581 whole entry, looked up): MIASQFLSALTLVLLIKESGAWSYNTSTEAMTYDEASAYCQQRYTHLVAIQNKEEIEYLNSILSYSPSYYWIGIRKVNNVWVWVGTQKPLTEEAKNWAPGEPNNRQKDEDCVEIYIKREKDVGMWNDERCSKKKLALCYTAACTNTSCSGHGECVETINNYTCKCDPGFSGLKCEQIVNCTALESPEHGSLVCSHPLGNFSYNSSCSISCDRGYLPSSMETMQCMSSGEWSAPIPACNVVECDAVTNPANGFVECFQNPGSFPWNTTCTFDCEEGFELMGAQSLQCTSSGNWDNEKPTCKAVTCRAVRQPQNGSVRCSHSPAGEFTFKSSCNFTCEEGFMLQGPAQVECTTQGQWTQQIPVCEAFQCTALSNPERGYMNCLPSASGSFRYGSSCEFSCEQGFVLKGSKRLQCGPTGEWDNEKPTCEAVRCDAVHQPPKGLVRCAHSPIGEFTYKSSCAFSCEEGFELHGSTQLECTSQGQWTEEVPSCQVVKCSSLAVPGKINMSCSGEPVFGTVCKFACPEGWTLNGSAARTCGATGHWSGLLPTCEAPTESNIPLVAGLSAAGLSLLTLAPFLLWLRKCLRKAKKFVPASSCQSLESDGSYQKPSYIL

CC(C)NCC(O)c1ccc(O)c(O)c1 (stereo not given)
not listed: [17] | [18] | [19]
inactive: all other assays above

OCC(O)CO
not listed: [1] | [18] | [19]
inactive: all other assays above

C#CC(O)C(CC)CCCC (stereo not given)
not listed: [18] | [19]
inactive: all other assays above

CCCCC(CC)COP(=O)(OCC(CC)CCCC)OCC(CC)CCCC (stereo not given)
inactive: [2] | [3] | [8] | [18] | [10] | [13] | [14]
active: [4] 18.2 µM | [5] 20 µM | [6] 20 µM | [7] 14 µM | [9] 20 µM | [11] 13.7 µM | [12] 12.2 µM | [17] 20 µM | [15] 20 µM | [16] 20 µM

CCCC(=O)O
not listed: [1] | [19]
inactive: all other assays above

Cc1cn([C@H]2C=C[C@@H](CO)O2)c(=O)[nH]c1=O
not listed: [1] | [17] | [19]
inactive: all other assays above

c1ccc2occc2c1
not listed: [1] | [18]
inactive: all other assays above

OCC(CO)n1cnc(-c2ccc(F)cc2)c1-c1ccnc(Oc2ccccc2)n1
active: [4] 1.08 µM | [6] 0.254 µM | [7] 0.852 µM | [10] 0.594 µM | [14] 2.28 µM
not listed: [1] | [17] | [18] | [19]
inactive: all other assays above

Cc1cc(Cc2ccc(N)c(C)c2)ccc1N
not listed: [18] | [19]
inactive: all other assays above

C/C=C/C=C/C(=O)O
active: [1] 41.5 µM
not listed: [16] | [17] | [18]
inactive: all other assays above

CC1(C)C(=O)NC(=O)N1CO
not listed: [17] | [19]
inactive: all other assays above

C/C=C/c1ccc(OC)cc1
not listed: [17] | [18] | [19]
inactive: all other assays above

CC1=C(C)S(=O)(=O)CCS1(=O)=O
active: [11] 39 µM
not listed: [1] | [18]
inactive: all other assays above

O=Cc1ccccc1C=O
not listed: [17] | [18] | [19]
inactive: all other assays above

O=C1c2c(O)cccc2Cc2cccc(O)c21
active: [9] 20 µM | [10] 4.63 µM | [11] 39 µM | [17] 20 µM
not listed: [18]
inactive: all other assays above

CCCCCCCCCCCCCCCCO
not listed: [1] | [18]
inactive: all other assays above
